Compounds with a hit are over-represented: about 1.6% of the library has one in this group of screens.
KCNQ2 enhance: potentiators of rat KCNQ2 potassium channel; B-score at 10 µM; 310,000 tested, 0.54% active; Potassium voltage-gated channel subfamily KQT member 2 (Rattus norvegicus), O88943; CHO-K1 KCNQ2, FluxOR thallium flux fluorescence; stronger effect = higher value;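 active = fluorescence ratio B-score at least 3 SD of library B-scores, with initial fluorescence B-score within 3 of them, cut at about 5.3 in these data; same plate scores as AID 2156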;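 note: B-score of peak minus minimum over baseline fluorescence ratio after K+ and Tl+ stimulus; positive B-score means potentiation of KCNQ2 with more thallium influx and brighter signal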
KCNQ2 block: rat KCNQ2 potassium channel inhibitors, primary screen, cell-based, CHO-K1, FluxOR thallium flux, B-score | 310,000 tested, 1.1% active | Potassium voltage-gated channel subfamily KQT member 2 (Rattus norvegicus), O88943 | 20 min; stronger effect = lower value | B-score at 10 µM | AID 2156, 2009;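 active = fluorescence ratio B-score at most minus 3 library SDs, with starting brightness B-score within 2 library SDs, cut at about -5.5 in these data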
Kir21 confirm: mouse Kir2.1 channel blockers, retest, confirmation, cell-based, FluxOR thallium flux, duplicate; 2,300 tested, 41% active; shares compounds with KCNQ2 enhance; Tl flux remaining, % of negative control (stronger effect = lower value), % at 10 µM; AID 2032, 2009; Kir2.1-expressing cells, FluxOR thallium flux fluorescence; stronger effect = lower value;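 active = Primary-screen hit whose thallium flux fell at least 3 control SD below untreated wells in both duplicates, with normal baseline fluorescence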;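 note: 0% = blank wells without stimulus and 100% = stimulated no-compound controls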
HEK293 ctr: alters thallium flux in parental HEK293 cells, Kir2.1 counter-screen; FluxOR signal as % of negative control (100 = no effect), % at 10 µM; AID 2105; shares compounds with KCNQ2 enhance; FluxOR thallium flux fluorescence; 0% = unstimulated blank wells; 2,300 tested, 19% active;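 active = dye signal at least 3 control SD above or below untreated wells in both duplicates, raw fluorescence within 3, either direction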;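 note: percent is based on the flux ratio of peak minus minimum fluorescence over baseline F0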
CHO-K1 ctr: nonspecific thallium flux increase in parental CHO-K1, confirmation, counter-screen for KCNQ2 potentiator project, cell-based, FluxOR thallium flux, duplicate; shares compounds with KCNQ2 enhance; parental CHO-K1 cells, FluxOR thallium flux fluorescence; zero = vehicle mean+3SD, 100% = vehicle-minus-blank window; activity increase over 3SD of controls, % at 10 µM; 1,200 tested, 43% active;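 active = signal rise of at least 3 SD above the untreated control mean, in both duplicate wells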;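 note: counter screen of KCNQ2 potentiator hits so any rise reflects channel-independent effects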
KCNQ1 pot spec: human KCNQ1 channel potentiation off-target, confirmation, selectivity assay for KCNQ2 potentiator project, cell-based, CHO, FluxOR thallium flux; shares compounds with KCNQ2 enhance; CHO KCNQ1 stable, FluxOR thallium flux fluorescence; beyond 3SD, as % of vehicle-control signal; activation over 3SD threshold, % at 10 µM; 1,200 tested, 28% active; AID 2283, 2010;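 active = fluorescence ratio rise of at least 3 SD of vehicle wells above their mean, in both replicate wells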;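 note: 0% = vehicle mean plus 3 SD and 100% = vehicle minus unstimulated blank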
KCNQ2 pot confirm: rat KCNQ2 channel potentiators, confirmation, cell-based, CHO, FluxOR thallium flux, duplicate. CHO-KCNQ2 cells, FluxOR thallium flux fluorescence. 1,200 tested, 68% active. potentiation, less the hit threshold, % at 10 µM. shares compounds with KCNQ2 enhance;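 active = fluorescence ratio rising 3 SD or more over the vehicle control mean in both replicates, plus primary screen hit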;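 note: peak minus minimum thallium fluorescence divided by baseline after K/Tl stimulus; 0% = vehicle mean plus 3 SD and 100% = vehicle minus unstimulated blank difference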
Kir2-1 sel: mouse Kir2.1 channel activation off-target, confirmation, selectivity assay for KCNQ2 potentiator project, cell-based, HEK293, FluxOR thallium flux | HEK293 Kir2.1, FluxOR thallium flux fluorescence | AID 2345, 2010 | shares compounds with KCNQ2 enhance | 1,200 tested, 2% active | activity over 3SD threshold, % at 10 µM;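 active = fluorescence ratio rise of at least 3 SD above the vehicle-control mean, seen in both replicates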;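 note: 0% = vehicle mean plus 3 SD and 100% = vehicle minus no-stimulus blank window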
KCNQ2 W236L MoA: potentiators of retigabine-insensitive KCNQ2 W236L, mechanism study for KCNQ2 potentiator project, cell-based, rat KCNQ2 W236L, CHO, automated patch clamp | shares compounds with KCNQ2 enhance | automated patch clamp current | current increase over 3SD of negative controls (%), stronger effect = higher value, % at 25 µM | 940 tested, 10% active;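 active = current increase at least 3 SD of the untreated controls above them in both duplicate recordings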
Target sequence (O88943 whole entry W236L, looked up): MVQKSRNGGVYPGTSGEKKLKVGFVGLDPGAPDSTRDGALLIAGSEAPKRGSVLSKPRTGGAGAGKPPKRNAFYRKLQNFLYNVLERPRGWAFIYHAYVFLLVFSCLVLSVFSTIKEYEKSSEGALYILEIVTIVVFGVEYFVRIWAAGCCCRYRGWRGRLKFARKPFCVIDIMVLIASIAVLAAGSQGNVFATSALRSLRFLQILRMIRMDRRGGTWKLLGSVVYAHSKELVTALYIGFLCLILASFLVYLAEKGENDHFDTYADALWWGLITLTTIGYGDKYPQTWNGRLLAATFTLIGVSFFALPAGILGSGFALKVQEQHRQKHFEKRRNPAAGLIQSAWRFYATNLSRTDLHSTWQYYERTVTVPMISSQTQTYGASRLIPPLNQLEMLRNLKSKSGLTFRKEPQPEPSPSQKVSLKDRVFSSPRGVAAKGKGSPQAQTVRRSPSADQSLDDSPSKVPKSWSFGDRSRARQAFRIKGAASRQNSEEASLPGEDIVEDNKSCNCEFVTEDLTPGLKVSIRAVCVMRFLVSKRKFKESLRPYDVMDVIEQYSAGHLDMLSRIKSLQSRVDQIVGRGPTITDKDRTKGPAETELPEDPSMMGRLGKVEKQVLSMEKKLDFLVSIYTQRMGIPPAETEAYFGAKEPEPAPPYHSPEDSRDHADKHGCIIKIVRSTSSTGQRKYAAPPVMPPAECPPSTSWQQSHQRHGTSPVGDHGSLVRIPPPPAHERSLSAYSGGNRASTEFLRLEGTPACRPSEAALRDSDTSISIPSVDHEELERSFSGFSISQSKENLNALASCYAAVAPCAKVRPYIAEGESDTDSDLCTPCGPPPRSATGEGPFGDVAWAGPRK
* hit, by the source's call; i = inactive; nt = no result shown.

SMILES | KCNQ2 enhance | KCNQ2 block | Kir21 confirm | HEK293 ctr | CHO-K1 ctr | KCNQ1 pot spec | KCNQ2 pot confirm | Kir2-1 sel | others
CN1CCN(c2ccc(Nc3ccnc4cc(Cl)ccc34)cc2)CC1 | nt | i | 58%* | i | nt | nt | nt | nt
COc1ccc(CN2CCOCCOCCN(Cc3ccc(OC)cc3)CCOCCOCC2)cc1 | 0.83 | i | nt | nt | nt | nt | nt | nt
CN1CCN(NC(=O)COc2cccc(C(F)(F)F)c2)CC1 | nt | i | nt | nt | nt | nt | nt | nt
NCC12CC3CC(C1)CC(c1ccc(Br)cc1)(C3)C2 | nt | i | 34%* | i | nt | nt | nt | nt
CC(=O)Nc1ccc(C(=O)NNC(=O)C2C3CCCCC32)cc1 (centres undefined) | 1.2 | i | nt | nt | nt | nt | nt | nt
COc1ccc(CCNCC(O)COc2ccc(Cl)cc2)cc1OC (centres undefined) | 1.4 | i | nt | nt | nt | nt | nt | nt
N#C/C(=C\c1cccc(Br)c1)C(=O)N1CCCCC1 | -8.5 | -8.5* | 45%* | i | nt | nt | nt | nt
Clc1ccc(-c2cc(C3CCNCC3)[nH]n2)cc1 | nt | i | 38%* | i | nt | nt | nt | nt
CCCCCCCn1c(=N)n(CC(=O)c2ccco2)c2ccccc21 | 1.2 | i | 56%* | i | nt | nt | nt | nt
Cc1nn(-c2ccccc2)nc1CNC(=O)C1CCC1 | 1.5 | i | nt | nt | nt | nt | nt | nt
Fc1ccc(N2CCN(c3cnc4ccccc4n3)CC2)cc1 | 0.08 | i | nt | nt | nt | nt | nt | nt
COC(=O)C1CSC(c2ccc(Cl)cc2)N1C(=O)c1ccccc1 (centres undefined) | nt | i | nt | nt | nt | nt | nt | nt
CC(C)c1ccc(N(CCc2ccccn2)C(=O)C(C)(C)C)cc1 | 0.2 | i | nt | nt | nt | nt | nt | nt
COCCn1c(SC(C)C(=O)NCC2CCCO2)nc2sc3c(c2c1=O)CCC3 (centres undefined) | nt | i | nt | nt | nt | nt | nt | nt
COc1ccc(/C=C/C(=O)C2(O)CCCCC2)cc1OC | nt | i | nt | nt | nt | nt | nt | nt
Cc1cccc(-c2cc(C(=O)NCc3ccccn3)c3ccccc3n2)c1 | nt | i | nt | nt | nt | nt | nt | nt
COc1cc(-c2nnc(SCc3c(F)cccc3Cl)o2)cc(OC)c1OC | nt | i | nt | nt | nt | nt | nt | nt
COc1cc2c(cc1OC)C(c1ccc(-c3ccc(Cl)cc3Cl)o1)=NCC2 | nt | i | nt | nt | nt | nt | nt | nt
Cc1c(C(=O)OCC(=O)N2CCC(C)CC2)oc2ccccc12 | 11* | i | i | i | 14* | -5 | 17* | -32 | KCNQ2 W236L MoA=i
COc1ccc(CCN2CC(C(=O)N3CCN(C(C)=O)CC3)CCC2=O)cc1 (centres undefined) | nt | i | nt | nt | nt | nt | nt | nt
Cc1cc(C)c(S(=O)(=O)NCCc2ccccc2)c(C)c1 | nt | i | 50%* | i | nt | nt | nt | nt
O=C(NCCN1CCOCC1)c1cnn2c(-c3ccccc3)cc(-c3ccccc3)nc12 | nt | i | nt | nt | nt | nt | nt | nt
CC(NC(=O)NC12CC3CC(CC(C3)C1)C2)c1ccc2c(c1)OCO2 (centres undefined) | 15* | i | i | i | 28* | -18 | 56* | -39 | KCNQ2 W236L MoA=i
CCCCNc1cc(C)nc(NCc2ccccc2)n1 | nt | i | 15%* | i | nt | nt | nt | nt
CC(=O)C1=C(C)NC(SCC(=O)c2ccc(C)cc2)=C(C#N)C1c1ccco1 (centres undefined) | 12* | i | i | i | -12 | -20 | -22 | -46

Screening data (PubChem)
